This is one part of a sample in which hits are shown more often than they occur.
Cruzain inh Det – inhibitors of Trypanosoma cruzi cruzain with detergent | Potency, µM, without a hit: max response, negative = inhibition, most hits filed as inhibitors | AID 1478 | 0.43% of 200,000 active | purified cruzain, Z-FR-AMC fluorescence, 0.01% Triton;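 note: plate controls were neutral wells for no effect and buffer without enzyme for full effect; nearly all actives have a fitted effect of over 40% in size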
Target sequence (P25779 123-467 limits assumed): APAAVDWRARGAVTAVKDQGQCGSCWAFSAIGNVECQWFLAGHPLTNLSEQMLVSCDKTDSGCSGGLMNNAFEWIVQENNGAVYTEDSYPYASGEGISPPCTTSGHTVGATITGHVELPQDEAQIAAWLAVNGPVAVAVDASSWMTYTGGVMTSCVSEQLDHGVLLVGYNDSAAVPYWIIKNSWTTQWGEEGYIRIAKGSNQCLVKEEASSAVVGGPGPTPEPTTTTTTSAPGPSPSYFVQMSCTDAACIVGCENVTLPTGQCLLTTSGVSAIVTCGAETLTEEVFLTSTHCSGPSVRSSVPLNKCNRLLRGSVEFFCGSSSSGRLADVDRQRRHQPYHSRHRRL
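Cruzain (1.5 nM) preincubated 15 min at RT with compound in 100 mM sodium acetate pH 5.5, 5 mM DTT, 0.01% Triton X-100. Reaction started with 2 uM Z-FR-AMC; AMC fluorescence (ex 360/em 450 nm) change over 60 s gave rate.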
Cruzain noTriton – blocks cruzain activity in detergent-free assay; Potency, µM, without a hit: max response, negative = inhibition, usual class: inhibitors; 2.3% of 200,000 active; P25779; purified cruzain, Z-FR-AMC fluorescence, no detergent;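 note: plate controls were enzyme without inhibitor for no effect and buffer without enzyme for full effect; nearly all actives have a fitted effect of over 40% in size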
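Purified cruzain at 1.5 nM, pre-incubated 15 min with compound at room temperature in 100 mM sodium acetate pH 5.5, 5 mM DTT, 0.00005% Triton X-100. Reaction started with 2 uM Z-FR-AMC; AMC fluorescence increase over 60 s gives rate.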
NS1 inh – influenza NS1 inhibition; 0.4% of 270,000 active; Potency, µM (top dose mostly 46.1 µM), without a hit: at the highest dose activity, positive = more growth; calls by dose curve; note: actives are rising curves; nearly all actives have a fitted effect of over 50% in size
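Recovery from NS1-induced slow growth read by OD600 in budding yeast switched to galactose assay medium (pH 6.0, -URA) at 1:100 dilution. Compound 23 nl per well; the matching strain lacking NS1 serves as control.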
* marks the source's active call; other numbers are inactive results; ! = not confirmed by another sample. Unless noted, calls come from the whole dose curve; as a rule, active = well fitted curve in the direction sought with a large enough effect; inconclusive = small, poorly fitted or top-dose-only effect, or another doubt; inactive = no such curve, though single readings can be large; an effect the other way counts as inactive or inconclusive. Potency is the fitted concentration of half-maximal effect.

For CCCCCCOc1ccc(/C=c2\s/c(=C(/C#N)C(=O)NCc3ccco3)n(-c3ccccc3)c2=O)cc1 the results were Cruzain inh Det -1%, Cruzain noTriton 3.2µM* and NS1 inh 10%.
For COc1ccc(CCNC(=O)CSc2nc3nc(C)c(Cc4ccc(C)cc4)c(C)n3n2)cc1OC the results were Cruzain inh Det 0% and Cruzain noTriton inconclusive.
Screening COc1cccc(NC(=O)Cn2c(=O)n(CCc3ccc(OC)c(OC)c3)c(=O)c3ccccc32)c1 returned Cruzain inh Det -6% and Cruzain noTriton 5%.
CCCCC[C@H](O)/C=C/[C@@H]1[C@@H](C/C=C\CCCC(=O)O)[C@@H](O)C[C@H]1O was read as Cruzain inh Det 0%, Cruzain noTriton inconclusive and NS1 inh 29%.
`O=[N+]([O-])c1ccc(N/N=C/c2cccc(O)c2O)cc1` gave NS1 inh -55%.
`Cc1sc2nc(CN(C(=O)NC3CCCCC3)C3CCCC3)[nH]c(=O)c2c1C` gave Cruzain inh Det 8%, Cruzain noTriton -3% and NS1 inh -12%.
`Cc1cc2nnc(SCc3ccc(F)cc3)n2c2ccccc12` gave Cruzain inh Det -7% and Cruzain noTriton inconclusive.
`CCOc1ccc2nc(NC3=NC(C)(C)C=C(C)N3)nc(C)c2c1` gave Cruzain inh Det 28µM*, Cruzain noTriton 16µM* and NS1 inh -1%.
For COCCN1Cc2c(sc(C)c2C)N(C(=O)c2ccccc2)C1 the results were Cruzain inh Det -4%, Cruzain noTriton 7% and NS1 inh inconclusive.
Screening COCCNC(=O)CSc1nc2cc3c(cc2c(=O)n1Cc1ccc(C(=O)NCCc2ccc(OC)c(OC)c2)cc1)OCO3 returned Cruzain inh Det 1% and Cruzain noTriton 2%.
Screening Cc1ccc(Sc2ccc(N3CCCC(C(=O)Nc4ccc(Br)cc4)C3)nn2)cc1 (stereo not drawn) returned Cruzain inh Det -6% and Cruzain noTriton inconclusive.
Screening O=C(Nc1nc(-c2ccccc2)cs1)C1CCCN(S(=O)(=O)c2cccc([N+](=O)[O-])c2)C1 (stereo not drawn) returned Cruzain inh Det -4%, Cruzain noTriton 7.9µM* and NS1 inh 25%.
CN1[C@@H]2CC(OC(=O)[C@@H](CO)c3ccccc3)C[C@@H]1[C@H]1O[C@H]12 (stereo partly drawn) was read as Cruzain inh Det -5%, Cruzain noTriton 16% and NS1 inh -3%.
Screening COc1cc(OC)c(NC(=O)c2cn(C3CCCC3)c(=O)c3c2c2ccccc2n3C)cc1Cl returned Cruzain inh Det -2% and Cruzain noTriton 4%.
`CCc1ccccc1N1C(=O)N(CC(=O)c2ccc(Cl)cc2)c2ccccc2S1(=O)=O` gave Cruzain inh Det 2% and Cruzain noTriton inconclusive.
COc1ccccc1-c1nn2c(-c3ccccc3Cl)nnc2s1 was read as Cruzain inh Det 1%, Cruzain noTriton -16% and NS1 inh 13µM*.
Nc1nc2c(c(=O)[nH]1)N[C@H](CCNc1ccc(C(=O)O)cc1)CN2 was read as Cruzain inh Det -4%, Cruzain noTriton 3% and NS1 inh 0%.
Screening O=C1OC(c2cccs2)=N/C1=C/c1ccc(-c2cccc(C(=O)O)c2)o1 returned NS1 inh 3%.
For COCCn1c(=NC(=O)c2ccc(S(=O)(=O)N3CCc4ccccc4C3)cc2)sc2cc(S(N)(=O)=O)ccc21 the results were Cruzain inh Det -21%, Cruzain noTriton inconclusive and NS1 inh 5%.
For O=C(N/N=C\c1ccc(CNS(=O)(=O)c2ccc(Cl)cc2)o1)C(=O)Nc1ccc(Oc2ccccc2)cc1 the results were Cruzain inh Det -1%, Cruzain noTriton 7.9µM* and NS1 inh 17%.
Screening Cc1c(CC(=O)NCCc2ccc(Cl)cc2)c(=O)oc2c(C)c3occ(C(C)(C)C)c3cc12 returned Cruzain inh Det -1% and Cruzain noTriton 8%.
CCOC(=O)CSc1nc2cc(C(=O)NCc3ccco3)ccc2c(=O)n1-c1ccc(F)cc1 was read as Cruzain inh Det -1%, Cruzain noTriton 10µM* and NS1 inh inconclusive.
For Nc1nc(NCc2ccccc2)nc(Nc2cccc(F)c2)c1[N+](=O)[O-] the results were Cruzain inh Det 6%, Cruzain noTriton 32µM* and NS1 inh 3%.
For CCCCCc1c2c(cc(O)c1C(=O)O)OC(=O)c1cc(C(=O)CCCC)c(OC)cc1O2 the results were Cruzain inh Det 18µM* and Cruzain noTriton inconclusive.
For O=[N+]([O-])c1cc(S(=O)(=O)N2CCCC2)ccc1N/N=C1/CCCc2ccccc21 the results were Cruzain inh Det -6%, Cruzain noTriton 16µM* and NS1 inh 2%.
`CC(Sc1nc2c([nH]c3ccccc32)c(=O)n1-c1ccccc1)c1ccccc1` (stereo not drawn) gave Cruzain inh Det -2% and Cruzain noTriton 7.9µM*.
For CCCCC/C=C\C/C=C\C/C=C\C=C\C1CCCC(=O)O1 (stereo not drawn) the results were Cruzain inh Det 1% and Cruzain noTriton -1%.

High-throughput results (PubChem)
